SF-1 inh: inhibitors of human nuclear receptor SF-1. hit rate 0.55% among 65,000. inhibition, % at 10 µM. CHO-K1 Gal4-SF-1 LBD luciferase reporter. Q13285;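 active means inhibition above the mean inhibition of all tested compounds plus 3 SD, cut at about 48% in these data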;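 further: 0% = SF-1 transfected cells with DMSO and 100% = mock-transfected cells lacking SF-1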
Target sequence (Q13285 whole entry, looked up, the tested form may be a part): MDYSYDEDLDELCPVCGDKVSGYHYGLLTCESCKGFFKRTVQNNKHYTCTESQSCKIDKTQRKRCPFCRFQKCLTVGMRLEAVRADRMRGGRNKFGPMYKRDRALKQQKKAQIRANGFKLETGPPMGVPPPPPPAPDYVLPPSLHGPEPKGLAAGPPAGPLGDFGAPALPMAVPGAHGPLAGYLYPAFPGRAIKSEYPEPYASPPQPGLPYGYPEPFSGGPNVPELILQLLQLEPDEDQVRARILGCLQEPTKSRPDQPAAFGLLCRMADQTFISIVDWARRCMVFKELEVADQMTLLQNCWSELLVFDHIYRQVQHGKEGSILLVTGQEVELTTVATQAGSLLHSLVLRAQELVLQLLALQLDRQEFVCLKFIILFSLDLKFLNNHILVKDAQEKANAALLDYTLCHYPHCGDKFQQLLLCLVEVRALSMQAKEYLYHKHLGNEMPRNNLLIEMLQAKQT
An asterisk follows results filed as active. This is one part of a sample in which hits are shown more often than they occur.

SMILES | SF-1 inh
O=C(c1ccc(C23CC4CC(CC(C4)C2)C3)o1)N1CCOCC1 | -14.0
COc1cccc(N2CCN(C(=O)c3ccc4nc(N5CCCCC5)sc4c3)CC2)c1 | -89.0
Cc1c(Cl)cccc1NC(=O)NC1CCCCC1 | -29.2
O=C(c1ccccc1F)N1CCN(S(=O)(=O)c2ccc(S(=O)(=O)N3CCCCC3)cc2)CC1 | -6.6
O=C(CN1CCOc2ccccc21)NC1CC1 | -19.5
CC(C)Nc1nc(SCC(=O)Nc2ccccc2)nc(N2CCOCC2)n1 | -2.6
Cc1ccc(SCCNC(=O)C(CO)(CO)CO)cc1 | -4.7
COc1ccc(CN/C=C2\CCCCC2=O)cc1 | 0.5
CCCCN(CC)CCNS(=O)(=O)c1ccc2c(c1)oc(=O)n2C | -4.6
O=C(Nc1nccs1)c1ccc(Cl)s1 | -58.0
CN(C)CCN1C(=O)C(=O)/C(=C(/O)c2ccccc2)C1c1ccccc1F (stereo not drawn) | -2.2
C(=N\n1cnnc1)/c1cn(Cc2ccccc2)c2ccccc12 | 5.9
Clc1ccc2oc(-c3ccccn3)nc2c1 | -59.1
CCCc1cc(=O)oc2cc3oc(C)c(C)c3cc12 | 1.9
O=C(CS(=O)(=O)c1ccccc1)c1ccc2c(c1)OCCO2 | -51.5
c1ccc(OCCSc2nnc3sc4ccccc4n23)cc1 | 54.2*
Cc1ccc(N(C=NC#N)CC(=O)N2CCN(c3ccccc3)CC2)cc1 | 2.8
O=C(NC1CC1)C1CC(=O)N(C2CCCCC2)C1 (stereo not drawn) | -2.1
COCCn1c(SCCN2CCCCC2)nc2ccccc2c1=O | -7.4
Cc1ccccc1S(=O)(=O)Cc1ccc(C(=O)N2CCN(c3cccc(C)c3C)CC2)o1 | 81.7*
COc1ccc(S(=O)(=O)N(Cc2ccccc2)Cc2nc3ccccc3c(=O)[nH]2)cc1 | 12.5
COc1cccc2c1C(=O)c1c(O)c3c(c(O)c1C2=O)C[C@@](O)(C(C)=O)C[C@@H]3O[C@H]1C[C@H](N)[C@H](O)[C@H](C)O1 | 89.3*
O=C(c1ccc2c(c1)OCCCO2)c1cccs1 | -53.7
Cc1cnc(NC(=O)COc2ccccc2Cl)s1 | 59.5*
CCOC(=O)c1c(NC(=O)CSc2nc(C)cc(C)c2C#N)sc(C(C)=O)c1C | 0.5
SMILES | SF-1 inh
O=C(Nc1ccc(N2CCOCC2)cc1)c1cnsn1 | 68.7*
Cc1nc2cc(Cl)c(Cl)cc2nc1C | -63.7
O=S1(=O)Nc2c(ccc3cccnc23)-c2ccccc21 | 90.9*
CCC(=O)Nc1ccc(-c2nnc(-c3ccccc3)o2)cc1 | -33.6
C/C(N)=C(/C#N)C(=O)COC(=O)c1cc(C)n(-c2ccc(F)cc2)c1C | -64.7
CCc1ccc(-c2ccc(C(=O)O)cc2)nc1 | -85.1
c1ccc(-c2noc(C34CC5CC(CC(C5)C3)C4)n2)nc1 | -85.6
CCc1ccc(N2CCCn3c2nc2c3c(=O)n(CCN3CCOCC3)c(=O)n2C)cc1 | -18.0
CC1=C(c2ccc(C)cc2)S(=O)(=O)N(CC(=O)O)C1=O | 2.7
O=C(Oc1ccc2c(c1)OCO2)c1cc2c(s1)CCC2 | 8.2
O=C1c2ccccc2C(=O)N1Cc1nc(-c2ccccc2)no1 | 14.6
Nc1ccc(-c2nc3c(Cl)cc(N)cc3[nH]2)cc1 | 55.2*
CC(=O)c1cccc(NC(=O)c2cc(C(C)C)on2)c1 | -74.0
CC(=O)OC1CC2(C)C(=O)CCC2C2CCc3cc(O)ccc3C12 (stereo not drawn) | 7.6
COc1ccc2[nH]c(=O)c(CN(C(=O)C3CCCO3)c3cccc(C)c3)cc2c1 (stereo not drawn) | 5.4
COc1ccc(-n2c(=S)[nH]c3cc(C(=O)NCCCN4CCCC4=O)ccc3c2=O)cc1 | -8.2
CCCN(CCC)CCSc1nc(O)c(C(C)C)c(=O)[nH]1 | -15.8
COc1ccc(-c2ccc(CCC(=O)O)n2C(C)C)cc1 | -18.7
CCCCc1cc(O)c(CCCC)c(O)c1 | -34.8
CCOc1ccc(-c2cc(CCCC(=O)NCCc3ccc(OC)c(OC)c3OC)no2)cc1 | 52.0*
CCN(CC)c1ccc2c(c1)CCCN2 | 5.4
Cc1c(C(=O)Nc2ccccn2)oc2ccccc12 | -68.7
O=C(c1ccc(Cn2cc(Br)cn2)o1)n1cccn1 | 11.5
Cc1ccc(S(=O)(=O)N(Cc2nccn2C)C(C)C)cc1 | 8.9
CC(OC(=O)CNC(=O)c1ccc2c(c1)OCO2)C(=O)NCCC1=CCCCC1 (stereo not drawn) | 0.0
SMILES | SF-1 inh
CCS(=O)(=O)N1CCCC(C(=O)NC2CCC(C)CC2)C1 (stereo not drawn) | -18.2
COc1ccc(OC)c(NC(=O)CCN2CCCC(C)C2)c1 (stereo not drawn) | -1.4
CC(=O)N1CCN(c2ccc(Oc3nnnn3-c3ccccc3)cc2)CC1 | 17.8
O=c1c2ccccc2nc2c3ccccc3c(N3CCOCC3)nn12 | -8.5
O=C(Nc1nc(-c2ccc3c(c2)OCO3)cs1)C1CC1 | -51.1
CC1CCc2nc(NC(=O)Cc3cccs3)sc2C1 (stereo not drawn) | -63.1
Cc1ccc(NC(=O)NC2CCCCC2)cc1Cl | -73.8
COC(=O)Cn1c(C)nc2c(sc3nc(C)cc(C)c32)c1=O | -50.1
CCN1C=CC(=C2C(=O)c3ccccc3C2=O)C=C1 | 79.7*
COc1ccccc1OCC(=O)Nc1ccc(S(=O)(=O)Nc2nc(C)cc(C)n2)cc1 | 3.3
Cc1ccc(OCCSc2nnc(-c3ccncc3)n2C)cc1 | 6.1
O=C(NC1CCCCCC1)C1CCN(C(=O)Cc2ccccc2)CC1 | 17.5
O=S(=O)(c1ccc2c(c1)C(=NO)c1cc(S(=O)(=O)N3CCCCC3)ccc1-2)N1CCCCC1 | 96.5*
Cc1ccnc2ccc(-c3nc4ccccc4o3)cc12 | -56.3
Oc1c(CN2CCCCC2)cc(Br)c2cccnc12 | 69.2*
Nc1nonc1-c1noc(CCCN2C(=O)c3ccccc3C2=O)n1 | -49.5
CCNC(=O)c1ccc(NS(=O)(=O)c2ccccc2)cc1 | 6.9
O=C(NCCCN1CCCCCC1)c1ccc2c(c1)NC(=O)C(N1CCOCC1)S2 (stereo not drawn) | 7.7
Cc1cc(C(=O)Nc2cccc(C(=O)O)c2)oc1C | 69.0*
Cc1cccc(NC(=O)c2cc3ccccc3o2)c1 | -89.5
CC(C)c1cc(C(=O)NC2CCCCC2)no1 | -54.0
CCCN1C=CC(=C2C(=O)c3ccccc3C2=O)C=C1 | 93.0*
Cc1cc(=O)oc2cc(OCC(=O)OCc3nnc(-c4ccccc4)o3)ccc12 | -6.1
c1ccc(-n2nnc3c(N4CCOCC4)ncnc32)cc1 | 52.3*
COc1ccc(C2CC(C(F)(F)F)n3nc(C(=O)NCc4cn(C)nc4C)c(Cl)c3N2)cc1 (stereo not drawn) | 20.3
SMILES | SF-1 inh
O=C(C1CCCCC1)N1CCN(c2ncccn2)CC1 | -3.9
CN1C(=O)c2ccc(C(=O)NC3CCCCC3)cc2C1=O | -6.4
COc1ccccc1-c1nnc2sc(-c3ccc(N(C)C)cc3)nn12 | 63.8*
CC1CCCCN1C(=O)C1CC(c2ccc(F)cc2)=NO1 (stereo not drawn) | -62.6
CN1CCN(C2=C(Cl)C(=O)N(c3cccc(Cl)c3)C2=O)CC1 | 15.0
CC(=O)c1c(NCCc2ccccc2)cc(C)oc1=O | 7.6
c1ccc(-c2noc(-c3ccc4c(c3)OCO4)n2)nc1 | 74.8*
COc1ccc2c(c1)CCc1c(C(=O)NCCN3CCOCC3)noc1-2 | 2.9
Cc1csc(NC(=O)c2ccoc2C)n1 | -56.1
CC1(C)CC(=O)C2=C(C1)Oc1nc3ccccc3cc1C2C(C#N)C#N (stereo not drawn) | 81.4*

From PubChem
